Screening results from PubChem.
IMPase inh = qHTS Assay for Identifying the Cell-Membrane Permeable IMPase Inhibitors; Inositol monophosphatase 1 (Rattus norvegicus), P97697; CHO-M1 cells, IP1 accumulation, HTRF TR-FRET ratio; inhibition (IP1 accumulation), % at 46.1 µM; 120,000 tested, under 10 active; AID 901, 2007; active = well fitted curve in the direction sought with a large enough effect in the signal ratio, not every such curve was filed as active; inconclusive = small, poorly fitted or top-dose-only effect, or a change in a side signal; inactive = no such curve, though single readings can be large or run the other way; the % refers to the signal ratio;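 also: cells stimulated with carbachol in lithium chloride buffer; plate controls were DMSO basal wells for no effect and reference inhibitor wells for full effect; higher means more IMPase inhibition seen as more IP1 and lower FRET ratio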
Target sequence (P97697 whole entry, looked up): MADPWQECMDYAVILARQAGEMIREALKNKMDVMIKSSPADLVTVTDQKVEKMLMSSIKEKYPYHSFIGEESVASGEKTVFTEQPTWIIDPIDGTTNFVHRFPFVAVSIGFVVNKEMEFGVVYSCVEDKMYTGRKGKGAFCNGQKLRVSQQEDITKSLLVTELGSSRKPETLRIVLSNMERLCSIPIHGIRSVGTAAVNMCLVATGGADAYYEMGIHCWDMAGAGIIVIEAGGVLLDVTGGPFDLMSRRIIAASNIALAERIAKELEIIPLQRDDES
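CHO-M1, 2000 cells/well, cultured 16–30 h; cpd up to 46 uM; carbachol (50 uM solution, stimulation buffer w/ 50 mM LiCl, pH 7.4), 30 min 37C; IP-One TR-FRET, 10 min RT; Ex 320/Em 665, 620; Hill-fit AC50.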
IMPase Li inh = qHTS Assay for Identifying the Cell-Membrane Permeable IMPase Inhibitors: Potentiation with Lithium; 210,000 tested, 0.35% active; Potency, µM (highest dose often 59.4 µM), without a hit: top-dose activity, negative = IMPase inhibition, actives largely listed as inhibitors; AID 1457, 2008; CHO-M1 cells, IP1 TR-FRET (IP-One), carbachol + lithium;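 also: IP1 builds up when IMPase is blocked and the TR-FRET signal falls; potency is read from the fitted curve at half-maximal effect; plate controls were basal vehicle for no effect and high inhibitor control for full effect; nearly all actives have a fitted effect of over 50% in size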
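Test compounds were applied to CHO-M1 cells previously cultured for 16–30 h at 2000 per well. A small lithium amount accompanied them; after 30 min at 37C, IP1 was quantified by TR-FRET.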
HPGD inh = qHTS Assay for Inhibitors of HPGD (15-Hydroxyprostaglandin Dehydrogenase). 15-hydroxyprostaglandin dehydrogenase [NAD(+)] (Homo sapiens), P15428. purified HPGD, NADH fluorescence kinetic, PGE2 substrate. Potency, µM, without a hit: at the top dose activity change, negative = inhibition, most hits filed as inhibitors. 150,000 tested, 4.3% active. AID 894, 2007; active = well fitted inhibition curve with a large enough effect, not every such curve was filed as active; inconclusive = small, poorly fitted or top-dose-only effect, or another doubt; inactive = no such curve, though single readings can be large or run the other way; also: potency is read from the fitted curve at half-maximal effect
Target sequence (P15428 whole entry, looked up): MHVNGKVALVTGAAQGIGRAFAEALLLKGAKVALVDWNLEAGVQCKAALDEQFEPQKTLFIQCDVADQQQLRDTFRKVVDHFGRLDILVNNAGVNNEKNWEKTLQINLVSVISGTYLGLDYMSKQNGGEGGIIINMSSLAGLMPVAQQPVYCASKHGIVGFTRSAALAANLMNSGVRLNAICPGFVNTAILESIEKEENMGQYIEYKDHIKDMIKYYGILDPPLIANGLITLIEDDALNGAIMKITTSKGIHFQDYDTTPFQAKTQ
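20 nM HPGD preincubated 15 min at room temperature with compound in 50 mM Tris-HCl pH 8, 0.01% Tween 20. Started with 1 mM NAD+ and 30 uM prostaglandin E2; NADH fluorescence (360/450 nm) read 5 times over 30-s intervals, last minus first.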
ALOX12 inhib = qHTS Assay for Inhibitors of 12-hLO (12-human lipoxygenase) | Potency, µM (doses to about 57.1 µM), inactives show at the top dose activity change, negative = inhibition, actives largely listed as inhibitors | 150,000 tested, 0.12% active | purified 12-hLO, xylenol orange hydroperoxide absorbance; also: potency is read from the fitted curve at half-maximal effect; nearly all actives have a fitted effect of over 55% in size
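Hydroperoxide output read as Fe(III)-xylenol orange absorbance, 573-to-405 nm ratio, after 30 min reaction with 40 uM arachidonic acid. Enzyme: 150 nM purified human 12hLO, 15 min compound preincubation; 25 mM Hepes pH 7.0, room temperature.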
15-hLO-2 inh = qHTS Assay for Inhibitors of 15-hLO-2 (15-human lipoxygenase 2); purified 15hLO-2, xylenol orange hydroperoxide absorbance; Potency, µM (titrated, usually from 57.1 µM), for the others: top-dose activity change, negative = inhibition, most hits filed as inhibitors; 110,000 tested, 0.56% active; AID 881, 2007; also: potency is read from the fitted curve at half-maximal effect; nearly all actives have a fitted effect of over 60% in size
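Purified human 15hLO-2 (50 nM) preincubated 15 min with compound, then 45 uM arachidonic acid for 90 min at RT in 25 mM Hepes pH 7.5, 0.01% Triton X-100. Hydroperoxide detected by Fe-xylenol orange; 573/405 nm absorbance ratio.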
PNC assembly inh = High Content Assay for Compounds that inhibit the Assembly of the Perinucleolar Compartment. PC3M PTB-GFP, PNC prevalence imaging, 16 h; stronger effect = lower value. activity change (PNC), negative = inhibition, % at 10 µM. 140,000 tested, 3.1% active;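 active = readout at or below -70, meaning at least 70% loss of cells showing the perinucleolar compartment, a nuclear body marking cancer cells; inconclusive = readout between -30 and a set limit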;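 also: plate controls were DMSO wells for no effect and camptothecin positive control wells for full effect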
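PC3M cells stably expressing PTB-GFP, 750–1000 cells/well, treated 16 h at 37 °C with compound (23 nl of library stock), in duplicate. After paraformaldehyde fixation and Hoechst stain, imaged at 20x; PNC prevalence scored by image analysis.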
The depositor's hits bear a star; ? = inconclusive; . = not tested or not shown; ! = a repeat was not active; [ ] = dose if it differs, or a comment. Rows were chosen to be rich in hits. Some 5.3% of all compounds tested hit in one or more screens of this group. Unless noted, calls follow the shape of the dose curve; as a rule, active = well fitted curve in the direction sought with a large enough effect; inconclusive = small, poorly fitted or top-dose-only effect, or another doubt; inactive = no such curve, though single readings can be large; an effect the other way counts as inactive or inconclusive. Unless noted, % is scaled to controls: 0 for no effect and ±100 for the full control effect.

SMILES	IMPase inh	IMPase Li inh	HPGD inh	ALOX12 inhib	15-hLO-2 inh	PNC assembly inh
Cc1ccc(S(=O)(=O)CC(CN2CCOCC2)N2CCOCC2)cc1 (stereo not drawn)	.	1%	.	.	.	.
O=C(CC(c1ccccc1)c1cc(Br)ccc1O)NCCN1CCOCC1 (stereo not drawn)	5	39%[38.3 µM]	14µM*	8%	36%	-13
Cc1sc(NC(=O)c2cc(-c3ccc(Cl)cc3)nc3ccccc23)c(C(N)=O)c1C	9	0%[38.3 µM]	13µM*	-3%	?	25
Cc1oc(C)c2c(=O)ccc3c(c12)OC(N)=C(C#N)C3c1ccc(F)cc1 (stereo not drawn)	-11	15%[38.3 µM]	25µM*	?	?	?
N[C@H](Cn1ccc(=O)n(Cc2ccccc2C(=O)O)c1=O)C(=O)O	-4	10%	-8%	-2%	6%	.
NC(=S)NN=C(Cc1ccccc1)Cc1ccccc1	.	15%	.	.	.	.
O=C(CCCC(=O)OCC(Cl)=C(Cl)Cl)Nc1ccccc1	-1	-2%	25µM*	-5%	.	-18
Cc1cccc(C)c1NC(=O)COc1ccc2c(C)c(Cc3ccccc3)c(=O)oc2c1C	.	3%	-28%	1%	.	?
O=C(/C=C/NCC(=O)c1ccccc1)c1ccc(Br)cc1	-6	-4%	-27%	-24%	.	-97*
Cc1nc2cc(CO)ccc2s1	-9	-7%[38.3 µM]	-5%	6%	3%	22
Cn1c(O)c(N=N/C(=N/c2ccccn2)c2ccccn2)c2cc(Br)ccc21	.	.	22µM*	-11%	.	.
O=C(Nc1nnc(C2CCCC2)s1)C1CCC1	0	-1%[38.3 µM]	-2%	-4%	-3%	-127*
CCCCN(C(=O)Nc1ccc(Cl)cc1)C1CCN(C(C)=O)CC1	4	1%[38.3 µM]	-8%	2%	4%	-95*
CCCc1n[nH]c2c1C(=O)C(C(=O)OC)C(C)(C)C2 (stereo not drawn)	-10	0%[38.3 µM]	-17%	-4%	12%	-3
S=C(NCc1ccco1)Nc1cccc(Cl)c1	6	-6%	11µM*	-5%	-13%	-21
COc1ccccc1-c1ccc2ncnc(N3CCN(C)CC3)c2c1	.	32%	?	1%	42%	.
CCN(CC)Cc1c(O)ccc2c(C)c(CC(=O)OC)c(=O)oc12	-23	10µM*	?	8%	2%	1
O=c1cc(-c2ccccc2)oc2ccccc12	.	2%	8.9µM*	-2%	6%	.
COc1cccc(-c2nc(-c3ccccn3)no2)c1OC	1	39%[38.3 µM]	-24%	-3%	-2%	-84*
O=C(CSc1nc(-c2ccco2)cc(C(F)(F)F)n1)Nc1ccc2c(c1)OCO2	-10	9%	-11%	2%	.	-16
Oc1ccc(Cl)cc1-c1cc(-c2ccccc2)n[nH]1	?	37%[38.3 µM]	16µM*	-22%	-10%	-12
Cc1ccc(-c2nc3cc(N)ccc3o2)c(C)c1	-19	?	?	-1%	1%	-17
CCOc1ccc(-c2cc(C(=O)OC)[nH]n2)cc1	.	2%	.	.	.	.
N=c1c2c(-c3ccccc3)c(-c3ccccc3)n(Cc3ccccc3)c2ncn1CCCn1ccnc1	5	25%[38.3 µM]	-16%	-3%	60%	-98*
COc1ccc(-c2c(C)c3ccc(OCC(C)=O)cc3oc2=O)cc1	.	-7%	.	.	.	.
SMILES	IMPase inh	IMPase Li inh	HPGD inh	ALOX12 inhib	15-hLO-2 inh	PNC assembly inh
CCCOc1ccc(C(=O)CCN2CCN(C(=O)OCC)CC2)cc1	.	5%	.	.	.	.
COc1cccc(NC(=O)CCNC(=O)c2ccccc2Cl)c1	.	1%	.	.	.	.
C/C(=N\O)C1(C)N(O)C(C)(C)C(c2ccc(F)cc2)=[N+]1[O-] (stereo not drawn)	1	-1%[38.3 µM]	-15%	7%	-10%	51
O=C(NNS(=O)(=O)c1ccc([N+](=O)[O-])cc1)c1cnn(-c2ccccc2)c1-n1cccc1	8	-2%	-3%	1%	.	-100*
Cc1cccc(CN2CCN(CC(=O)NCCCN3CCCC3=O)C2=O)c1	12	19%[38.3 µM]	0%	-1%	-2%	-111*
O=C(CN(Cc1ccccc1)S(=O)(=O)c1ccccc1)N1CCOCC1	1	-1%[38.3 µM]	0%	1%	18%	-101*
Cc1ccccc1-n1c(-c2csc(C)c2C)n[nH]c1=S	.	2%	-25%	-5%	.	23
CCN(CC)c1ccc2c(c1)oc(=O)c1c(Cl)cc(=O)oc12	-8	35%[38.3 µM]	5.6µM*	-13%	-11%	-4
O=[N+]([O-])c1ccc(Nc2nc(Cl)nc(NCCO)n2)cc1	.	-8%	.	.	.	.
Cc1ccc(NC(=O)C(Nc2cccc(C)c2)c2ccccc2)cc1 (stereo not drawn)	.	19%	-13%	-3%	.	16
O=C1C2C(C(=O)N1/N=C/c1cc([N+](=O)[O-])ccc1O)C1C=CC2C12CC2 (stereo not drawn)	-13	-12%[38.3 µM]	-22%	3%	-8%	7
O=C(c1cccc([N+](=O)[O-])c1)n1nc(-c2ccccc2)nc1NCc1ccccc1	-9	.	.	-2%	.	?
O=C(Nc1ccc2c(c1)OCO2)c1ccccc1SCC(=O)N1CCCC1	0	-14%[38.3 µM]	28µM*	-7%	-6%	17
CCOc1ccc(-c2c(=O)n(OCc3ccc([N+](=O)[O-])cc3)c3ccccc3[n+]2[O-])cc1	-1	11%	-19%	-9%	.	42
O=C(Nc1ccc(C(F)(F)F)cc1)c1cc(-c2cccnc2)nc2ccc(Br)cc12	-2	-19%[38.3 µM]	-3%	1%	3%	-1
C=CCON1C(=O)c2ccccc2C1=O	1	-13%[38.3 µM]	-21%	5%	-1%	-111*
COc1cc(-c2noc(CCCC(=O)NCc3ccco3)n2)cc(OC)c1OC	-1	5%	-18%	-2%	.	-100*
Cc1ccc(CCNC(=O)Cn2cccc2)cc1	2	-1%[38.3 µM]	14µM*	3%	-1%	22
CCN(CC)c1ccc(C2C(C(=O)OC(C)C)C(=O)CC(C)(O)C2C(=O)OC(C)C)cc1 (stereo not drawn)	2	16%[38.3 µM]	-5%	-3%	2%	-113*
CN(C)c1ncc2nc(-c3ccc(Cl)cc3)c(=O)n(Cc3ccc(F)cc3)c2n1	.	3%	.	.	-2%	.
CC(=O)OC(C(=O)NCc1ccco1)c1ccncc1 (stereo not drawn)	23	7%[38.3 µM]	-6%	-2%	-5%	-14
